SMARCA2 activ: activators of SMARCA2 function | MG213 cells, MMTV-luciferase reporter, dexamethasone, overnight | activation, % at 9.1 µM | actives 1% (n = 370,000) | AID 652017; in the data active = activation above about 7.8%
Gli-Sufu antag: blocks Gli-Sufu signaling in a luciferase reporter. Sufu-KO-LIGHT fibroblasts, Gli luciferase reporter luminescence. inhibition, % at 5 µM. actives 0.74% (n = 340,000);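 active = inhibition above about 55%, limit read from the data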
esBAF inh: inhibitors of esBAF chromatin remodeling in mouse ES cells; AID 602393; actives 2% (n = 350,000); Bmi1-luciferase knock-in reporter, 24 h; 100% = twice the neutral-well signal; reporter increase, % at 12.5 µM; in the data active = activation above about 40%;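 note: a rise in the Bmi1 reporter signal indicates esBAF inhibition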
697 NFkB inh: inhibitors of the PMA/ionomycin-induced NF-kB reporter in 697 B cells; actives 0.33% (n = 330,000); AID 435022; inhibition, % at 4 µM; 697 B-cell NF-kB luciferase reporter, 16 h; in the data active = inhibition above about 35%
Jurkat NFkB inh: lowers PMA/ionomycin-induced NF-kB signal in Jurkat cells; PMA/ionomycin-induced NF-kB luciferase reporter, luminescence; inhibition, % at 4 µM; actives 0.53% (n = 330,000); in the data active = inhibition above about 50%
697 NFkB conf: inhibitors of the PMA/ionomycin-induced NF-kB reporter in 697 B cells, retest; 697 B-cell NF-kB luciferase, 16 h; actives 35% (n = 2,000); AID 449746; shares compounds with 697 NFkB inh; inhibition, % at 4 µM; in the data active = inhibition mostly above about 28%, no sharp cut-off; inactive = mostly below about 22%
Hits are given with their value. The list is not random: actives were taken first. Their share in the collection is about 3.3%.

What do the screens show for `O=C(C[C@H]1CC[C@H](NC(=O)Nc2ccc3c(c2)OCO3)[C@@H](CO)O1)NCc1ccc(Cl)cc1`?
esBAF inh: inactive

Results for CC(=O)N(C)C[C@@H]1Oc2cc(C#CC3CC3)ccc2S(=O)(=O)N([C@@H](C)CO)C[C@H]1C ?
esBAF inh: inactive

What do the screens show for `CCOC(=O)/C(C#N)=C\c1cc(C)n(-c2ccccc2)c1C`?
SMARCA2 activ: inactive; Gli-Sufu antag: inactive; esBAF inh: inactive; 697 NFkB inh: inactive; Jurkat NFkB inh: inactive; 697 NFkB conf: inactive

How did O=C(C[C@@H]1CC[C@@H]2[C@H](COC[C@H](O)CN2S(=O)(=O)c2ccc(Oc3ccccc3)cc2)O1)Nc1ccccc1 do in these assays?
esBAF inh: inactive

What do the screens show for `COc1ccc(-n2c(-c3ccc(Br)cc3)nc(=S)c3c2CCCC3)cc1`?
SMARCA2 activ: inactive; Gli-Sufu antag: inactive; 697 NFkB inh: inactive; Jurkat NFkB inh: inactive

Results for C[C@@H]1CCCCO[C@H](CN(C)C(=O)Cc2ccccc2)[C@H](C)CN([C@@H](C)CO)C(=O)c2cc(NC(=O)Nc3cccc4ccccc34)ccc2O1 ?
esBAF inh: inactive

How did C[C@H](CO)N1C[C@H](C)[C@H](CN(C)C(=O)Nc2ccc3c(c2)OCO3)OCCCC[C@H](C)Oc2ccc(NC(=O)Nc3ccc(F)cc3)cc2C1=O do in these assays?
esBAF inh: inactive

What do the screens show for `CCCC(=O)Nc1ccc2c(c1)c1ccccc1n2CC`?
SMARCA2 activ: inactive; Gli-Sufu antag: inactive; 697 NFkB inh: inactive; Jurkat NFkB inh: inactive

Results for CCOC(=O)N1CCC(NC(=O)c2ccc3c(c2)sc2nc(-c4ccc(OC)cc4)cn23)CC1 ?
697 NFkB inh: inactive; Jurkat NFkB inh: inactive

Results for COc1ccc(C(=O)NCC(c2ccco2)N2CCc3ccccc3C2)cc1 (stereo not given) ?
SMARCA2 activ: inactive; Gli-Sufu antag: inactive; 697 NFkB inh: inactive; Jurkat NFkB inh: inactive

What do the screens show for `C[C@@H]1CN([C@@H](C)CO)C(=O)c2cc(-c3ccncc3)cnc2O[C@@H]1CN(C)C(=O)Cc1cccnc1`?
esBAF inh: inactive

Results for COc1ccc(-c2nnc(SCc3csc(N)n3)n2C)cc1 ?
SMARCA2 activ: inactive; Gli-Sufu antag: inactive; esBAF inh: inactive; 697 NFkB inh: inactive; Jurkat NFkB inh: inactive

How did Cn1cc(SCC(=O)NCc2ccc(F)cc2)c2ccccc21 do in these assays?
SMARCA2 activ: inactive; Gli-Sufu antag: inactive; 697 NFkB inh: 40.0; Jurkat NFkB inh: inactive; 697 NFkB conf: inactive

What do the screens show for `Cc1cc(Cl)c(S(=O)(=O)NC(C(=O)O)C(C)C)cc1OCC(=O)NC1CCCCC1` (stereo not given)?
SMARCA2 activ: inactive; Gli-Sufu antag: inactive; esBAF inh: inactive; 697 NFkB inh: 37.0; Jurkat NFkB inh: inactive; 697 NFkB conf: inactive

What do the screens show for `O=C(NCC[C@H]1CC[C@@H](NC(=O)c2ccc3c(c2)OCO3)[C@@H](CO)O1)Nc1cc(F)ccc1F`?
esBAF inh: inactive

What do the screens show for `COc1ccc(-c2cc(C(=O)N(C)CC(=O)Nc3ccccc3Br)c3ccccc3n2)cc1OC`?
SMARCA2 activ: inactive; Gli-Sufu antag: inactive; esBAF inh: inactive; 697 NFkB inh: 44; Jurkat NFkB inh: inactive; 697 NFkB conf: inactive

How did COc1cc(-c2nc(S(=O)(=O)c3ccc(C)cc3)c(N3CCOCC3)o2)cc(OC)c1OC do in these assays?
SMARCA2 activ: inactive; Gli-Sufu antag: inactive; esBAF inh: inactive; 697 NFkB inh: 42; Jurkat NFkB inh: inactive; 697 NFkB conf: inactive

Results for COc1ccc(OC)c(/C=C/C(=O)Nc2ccc3c(c2)CCC3)c1 ?
SMARCA2 activ: inactive; Gli-Sufu antag: inactive; 697 NFkB inh: inactive; Jurkat NFkB inh: inactive

Results for O=C(N/N=C/c1ccc(F)cc1)c1ccc(Br)cc1 ?
SMARCA2 activ: inactive; Gli-Sufu antag: inactive; esBAF inh: inactive; 697 NFkB inh: inactive; Jurkat NFkB inh: inactive

Results for CCN(CC)CCCN=Cc1c(-c2ccccc2)[nH]n(-c2nc3ccccc3s2)c1=O ?
SMARCA2 activ: inactive; Gli-Sufu antag: inactive; 697 NFkB inh: 40.1; Jurkat NFkB inh: inactive; 697 NFkB conf: 42.1

What do the screens show for `CCOC(=O)/C=C(\C)Sc1cc(=O)oc2ccccc12`?
SMARCA2 activ: inactive; Gli-Sufu antag: inactive; esBAF inh: inactive; 697 NFkB inh: 36; Jurkat NFkB inh: inactive; 697 NFkB conf: 28

Results for O=C(C[C@H]1CC[C@H]2[C@@H](COC[C@H](O)CN2Cc2cocn2)O1)NCc1cccc(F)c1 ?
esBAF inh: inactive

Results for NNC(=O)c1cccc(COc2ccc3c(c2)CCC3)c1 ?
SMARCA2 activ: inactive; Gli-Sufu antag: inactive; 697 NFkB inh: 56; Jurkat NFkB inh: inactive; 697 NFkB conf: inactive

Results for O=C(C[C@H]1C=C[C@@H](NC(=O)C2CC2)[C@H](CO)O1)NCc1ccccc1Cl ?
esBAF inh: inactive

What do the screens show for `COc1cccc(/C=N/Nc2nc3ccccc3[nH]2)c1OC`?
SMARCA2 activ: inactive; Gli-Sufu antag: inactive; 697 NFkB inh: inactive; Jurkat NFkB inh: inactive

How did c1ccc(-c2noc(CCC3CCCC3)n2)cc1 do in these assays?
SMARCA2 activ: inactive; Gli-Sufu antag: inactive; esBAF inh: inconclusive; 697 NFkB inh: inactive; Jurkat NFkB inh: inactive

Results for COc1ccc(NC(=O)Nc2ccc3c(c2)C(=O)N([C@H](C)CO)C[C@H](C)[C@@H](CN(C)C(=O)Nc2ccc(OC)cc2)OCCCC[C@@H](C)O3)cc1 ?
esBAF inh: inactive

Results for COc1ccc(S(=O)(=O)Nc2c(C)nc3nc(C)[nH]n3c2=O)cc1 ?
SMARCA2 activ: inactive; Gli-Sufu antag: inactive; esBAF inh: inactive; 697 NFkB inh: inactive; Jurkat NFkB inh: inactive

How did CC/C(=N/Nc1ccc(Cl)cc1)c1cnnc(SC)n1 do in these assays?
SMARCA2 activ: inactive; Gli-Sufu antag: inactive; 697 NFkB inh: 36; Jurkat NFkB inh: inactive; 697 NFkB conf: inactive

What do the screens show for `Cc1ccn2cc(-c3ccc(Br)cc3)nc2c1`?
SMARCA2 activ: inactive; Gli-Sufu antag: inactive; esBAF inh: inactive; 697 NFkB inh: inactive; Jurkat NFkB inh: inactive; 697 NFkB conf: inactive

How did C[C@@H]1CN([C@@H](C)CO)C(=O)c2cc(NS(=O)(=O)c3cn(C)cn3)ccc2O[C@@H](C)CCCCO[C@@H]1CN(C)S(=O)(=O)c1ccc(Cl)cc1 do in these assays?
esBAF inh: inactive

How did CN1C(=O)C2(OCC(C)([N+](=O)[O-])CO2)c2ccccc21 (stereo not given) do in these assays?
SMARCA2 activ: inactive; Gli-Sufu antag: inactive; esBAF inh: inactive

Results for COc1cccc(S(=O)(=O)Nc2ccc3c(c2)C(=O)N(C)C[C@H](OC)[C@@H](C)CN[C@@H](C)CO3)c1 ?
esBAF inh: inactive

How did CCN1C(=O)[C@@H]2Cc3c([nH]c4ccccc34)C(c3ccc(OC)cc3)N2C1=S (stereo not given in full) do in these assays?
Gli-Sufu antag: inactive; esBAF inh: inactive; 697 NFkB inh: inactive; Jurkat NFkB inh: inactive; 697 NFkB conf: inactive
